Results on 14 compounds are retold here after PubChem BioAssay.

Calls of active or inactive are those of the source.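 How the source made its calls, unless noted: active means inhibition at or above 50% at 10 µM; inactive means inhibition below 50%.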

Test [1] is described as follows: inhibitors of TNFa-induced NFkB p65 translocation, primary screen, imaging, HUVEC, MLSMR starter and 10KST1 sets (AID 438;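 active means inhibition above 20% together with a positive visual image hit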;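 further: compound added about 3h40 before a 20 min TNFalpha stimulation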;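 on inhibition: signal is the nuclear over cytoplasmic p65 intensity ratio per well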). Conditions: HUVEC TNFa-induced p65 nuclear translocation; cell count: measured here: nuclei count (cytotoxicity indicator), at 2.08 µM; inhibition: at 2 µM, stronger effect = higher value, 0% TNFa-plus-vehicle, 100% no-TNFa wells.
A short description of test [2]: inhibitors of mutant huntingtin aggregation, primary screen, imaging, exon1htt(103Q)mCFP cells, high-content imaging (AID 483;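 active means visual image review flags a hit and inhibition of aggregation exceeds 20%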;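 further: compound exposure lasted 3 days before fixation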;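 on nuclei count: percent of the per-plate median nuclei count of sample wells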). The settings on record: exon1htt(103Q)mCFP cell line, aggregate imaging, at 2 µM; inhibition of aggregation: stronger effect = higher value; nuclei count: measured here: cell count, toxicity.
The nature of test [3]: inhibitors of E-selectin induction by TNFa, primary screen, imaging, HUVEC, immunofluorescence, MLSMR starter and 10KST1 sets (AID 487;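 active means visually confirmed hit in the image check and inhibition above 20%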;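 on inhibition: signal is fraction of cell area covered by stained E-selectin grains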;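 on nuclei count: 100% = median nuclei count of all wells on the same plate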). Conditions: HUVEC TNFalpha-induced E-selectin immunofluorescence imaging, at 2 µM; inhibition: stronger effect = higher value; nuclei count: measured here: cell number, toxicity.
Test [4] addresses Voltage-gated potassium channel subunit beta-2 (Rattus norvegicus) (UniProt P62483). Put plainly: KvBeta enzyme negative modulators, primary screen, biochemical, NADPH fluorescence (AID 622;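 active means fluorescence slope higher than the sample average by over 3 SD, cut at about -0.22 in these data, passing the limit was not always enough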;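 further: slope of raw intensity against log time taken from 70 to 1610 s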). The settings on record: recombinant KvBeta, 4-cyanobenzaldehyde reduction, at 10 µM, stronger effect = higher value.
Test [5] has the same target. As to the kind of experiment: KvBeta positive modulators, primary screen, biochemical, NADPH fluorescence (AID 623;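 active means NADPH fluorescence slope more negative than the mean of all samples by about 3 SD, 99.7% confidence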;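 further: fluorescence intensity change per second fitted from 20 to 320 s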). Conditions: Recombinant KvBeta, NADPH fluorescence decrease slope, 10 min; at 10 µM; stronger effect = lower value.
Test [6] concerns the target Alpha-2C adrenergic receptor (Homo sapiens) (UniProt P18825). Put plainly: modulators of alpha2C/GIRK thallium flux, primary screen, cell-based, HEK293 alpha2C/GIRK1/2 (AID 624;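 active means fluorescence slope after compound addition differing from the mean of all screened samples at 99.7% confidence, in either direction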;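 further: slope of fluorescence ratio to pre-addition baseline per second over 15 to 24 s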). The settings on record: thallium flux BTC fluorescence, at 10 µM, actives lie on both sides.
A short description of test [7]: inhibitors of Sendai virus-induced IRF3 signaling, primary screen, TLR/RLR signaling modifier project, cell-based, Sendai virus stimulus, luciferase, 10K MLSCN set (AID 602276).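 Further: firefly luciferase from ISG56 promoter only with Renilla not read in this screen; 0% = Sendai virus plus DMSO and 100% = medium plus DMSO without virus.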 Conditions: HEK293 RL24 IRF3 luciferase reporter, at 10 µM, stronger effect = higher value. A general note: Reporter assays use an easily measured gene product as a stand-in for the process of interest.

Test [8] is described as follows: inhibitors of poly I:C-induced TLR3 signaling, primary screen, cell-based, poly I:C stimulus, luciferase, 10K MLSCN set (AID 602277;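 active means inhibition of the reporter signal at or above 50%; inactive means inhibition below 50%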). Conditions: HEK293-TLR3 RL24 IRF3 luciferase reporter, at 10 µM, stronger effect = higher value.

Alpha-2C adrenergic receptor (Homo sapiens), sequence (P18825 whole entry, looked up): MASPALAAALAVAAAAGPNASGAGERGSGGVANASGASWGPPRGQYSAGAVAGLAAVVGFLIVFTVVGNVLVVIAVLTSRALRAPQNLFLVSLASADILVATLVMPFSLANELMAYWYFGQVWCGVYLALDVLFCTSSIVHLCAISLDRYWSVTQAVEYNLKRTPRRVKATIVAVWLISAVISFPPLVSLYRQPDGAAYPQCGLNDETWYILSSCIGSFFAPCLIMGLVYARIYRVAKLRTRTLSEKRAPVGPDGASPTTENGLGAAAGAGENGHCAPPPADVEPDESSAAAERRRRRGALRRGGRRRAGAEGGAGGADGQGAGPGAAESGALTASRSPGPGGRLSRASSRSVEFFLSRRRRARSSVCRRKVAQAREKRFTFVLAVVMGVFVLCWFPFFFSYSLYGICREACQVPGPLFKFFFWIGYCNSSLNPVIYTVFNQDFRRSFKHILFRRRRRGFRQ
Voltage-gated potassium channel subunit beta-2 (Rattus norvegicus), sequence (P62483 whole entry, looked up): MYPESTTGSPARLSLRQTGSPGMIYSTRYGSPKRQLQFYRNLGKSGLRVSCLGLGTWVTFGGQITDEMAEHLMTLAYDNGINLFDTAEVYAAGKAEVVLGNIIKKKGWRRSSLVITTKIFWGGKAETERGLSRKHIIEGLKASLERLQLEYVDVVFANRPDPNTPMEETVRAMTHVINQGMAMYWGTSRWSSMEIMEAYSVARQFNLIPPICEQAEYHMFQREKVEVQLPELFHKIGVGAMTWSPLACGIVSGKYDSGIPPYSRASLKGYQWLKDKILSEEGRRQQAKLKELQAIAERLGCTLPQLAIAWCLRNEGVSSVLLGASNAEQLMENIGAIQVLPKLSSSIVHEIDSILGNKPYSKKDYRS

Consider `CCOc1ccc(C2C=C(c3ccc(F)cc3)Nc3ncnn32)cc1` (centres undefined), for which the cell count in test [1] was determined as 548. Besides, the inhibition in test [1] was 11.5% (inactive); in test [3] it was -113% (inactive); in test [7] it was 6.86% (inactive); in test [8] it was 12.6% (inactive). The inhibition of aggregation in test [2] is -15.6% (inactive). The nuclei count in test [2] came out at 74.5%; in test [3], 125%. Moreover, the fluorescence slope in test [4] was -0.0654 (active). Further, in test [5], the NADPH fluorescence slope was -6.9e-06 (inactive). Further, in test [6], the slope is 0.00554 (inactive).
Regarding `CCCSc1nc2c(cnn2-c2ccc(Cl)cc2)c(=O)[nH]1`, the cell count in test [1] came to 213. Moreover, the inhibition was -1.3% (inactive) in test [1], -40.2% (inactive) in test [3], 16% (inactive) in test [7] and 14.5% (inactive) in test [8]. The inhibition of aggregation in test [2] was -9.2% (inactive). Besides, the nuclei count in test [2] was determined as 108%; in test [3] it was 122%. In addition, the fluorescence slope in test [4] is -0.609 (inactive). Besides, in test [5], the NADPH fluorescence slope was -1.8e-05 (inactive). Also, the slope in test [6] is 0.011 (inactive).
On to `Nc1nc(-n2cnnc2)nn1-c1ccccc1`, for which the cell count in test [1] came out at 414. Also, the inhibition in test [1] is 5.5% (inactive); in test [3], -44% (inactive); in test [7], 4.93% (inactive); in test [8] it was 4.43% (inactive). Further, in test [2], the inhibition of aggregation is -0.2% (inactive). Moreover, the figures for the nuclei count in test [2] and in test [3] were 97% and 118%, respectively. In test [4], the fluorescence slope was -0.366 (inactive). Moreover, the NADPH fluorescence slope in test [5] is -3e-05 (inactive). Further, in test [6], the slope was 0.0053 (inactive).
As for `O=c1oc2c3c4c(cc2s1)CCCN4CCC3`, the cell count in test [1] came out at 441. Also, the inhibition in test [1] was 7.4% (inactive); in test [3], -17.7% (inactive); in test [7], 7.3% (inactive); in test [8] it was 31.7% (inactive). Besides, the inhibition of aggregation in test [2] is -6.4% (inactive). For the same compound, the nuclei count was determined as 100% in test [2] and 119% in test [3]. For the same compound, the fluorescence slope in test [4] was -0.463 (inactive). The NADPH fluorescence slope in test [5] was -6e-05 (inactive). The slope in test [6] was 0.00368 (inactive).
On to `Cn1c(=N)c(S(=O)(=O)c2ccc(Cl)cc2)cc2c(=O)n3ccccc3nc21`, for which, in test [1], the cell count worked out at 294. For the same compound, the inhibition in test [1] is 1.6% (inactive); in test [3], 10.2% (inactive); in test [7], 8.16% (inactive); in test [8], 40.1% (inactive). The inhibition of aggregation in test [2] is -0.4% (inactive). The results for the nuclei count in test [2] and in test [3] were 97.1% and 94.5%, respectively. The fluorescence slope in test [4] was -0.405 (inactive). The NADPH fluorescence slope in test [5] is -4.7e-05 (inactive). The slope in test [6] is 0.00398 (inactive).
Turning to `O=C(Cn1c(=O)oc2ccccc21)Nc1ccc(S(=O)(=O)N2CCCCC2)cc1`, the cell count in test [1] is 392. The inhibition was 0.3% (inactive) in test [1], -75.3% (inactive) in test [3], 7.3% (inactive) in test [7] and 14.4% (inactive) in test [8]. In test [2], the inhibition of aggregation was -5.3% (inactive). For the same compound, the results for the nuclei count in test [2] and in test [3] were 89.6% and 126%, respectively. In addition, the fluorescence slope in test [4] was -0.504 (inactive). Besides, in test [5], the NADPH fluorescence slope was -2.7e-05 (inactive). Also, the slope in test [6] is 0.00415 (inactive).
With `O=C(CSc1nc(N2CCCCC2)nc(N2CCCCC2)n1)Nc1nccs1`, the cell count in test [1] amounted to 280. Also, the inhibition in test [1] was -7% (inactive); in test [3], -32.8% (inactive); in test [7], 1.6% (inactive); in test [8] it was 52.4% (active). In test [2], the inhibition of aggregation was 5.5% (inactive). The nuclei count in test [2] is 96.9%; in test [3], 72.8%. For the same compound, the fluorescence slope in test [4] is -0.531 (inactive). In addition, the NADPH fluorescence slope in test [5] is 7.9e-06 (inactive). Further, the slope in test [6] is 0.00662 (inactive).
Consider `Cc1ccc(-c2noc(CCC(=O)NCC3CCN(Cc4cccc(C)c4)CC3)n2)cc1`, for which the cell count in test [1] was determined as 400. In addition, the inhibition in test [1] was 1.5% (inactive); in test [3], 17% (inactive); in test [7], 25.8% (inactive); in test [8], 28.9% (inactive). Moreover, the inhibition of aggregation in test [2] is 7.8% (inactive). For the same compound, the nuclei count in test [2] is 88.4%; in test [3] it was 89.5%. In addition, the fluorescence slope in test [4] is -0.401 (inactive). Also, the NADPH fluorescence slope in test [5] was -4.7e-05 (inactive). In test [6], the slope is 0.0033 (inactive).
As to `COc1ccc(C(O)C(CN2CCOCC2)c2ccccc2)cc1F` (centres undefined), in test [1], the cell count worked out at 337. Moreover, the inhibition was -1.6% (inactive) in test [1], -20.8% (inactive) in test [3], 13.7% (inactive) in test [7] and 17.9% (inactive) in test [8]. In addition, the inhibition of aggregation in test [2] was -2.1% (inactive). The nuclei count in test [2] is 102%; in test [3], 104%. Besides, the fluorescence slope in test [4] is -0.493 (inactive). In test [5], the NADPH fluorescence slope is 1.8e-06 (inactive). Also, the slope in test [6] was 0.0062 (inactive).
Turning to `Cc1ccc2nsnc2c1S(=O)(=O)N(Cc1cc2cccc(C)c2[nH]c1=O)CC1CCCO1` (centres undefined), the cell count in test [1] was 641. The inhibition in test [1] was 2.6% (inactive); in test [3], 42.1% (inactive); in test [7], 32.9% (inactive); in test [8], 18.9% (inactive). Besides, the inhibition of aggregation in test [2] is 6.3% (inactive). Besides, the nuclei count was determined as 108% in test [2] and 92.6% in test [3]. In test [4], the fluorescence slope is -0.578 (inactive). Also, in test [5], the NADPH fluorescence slope was -6.5e-05 (inactive). Moreover, the slope in test [6] was 0.00367 (inactive).
`O=C(CNc1ccc(Oc2ccccc2)cc1)N1CCOCC1`: in test [1], the cell count worked out at 622. Also, the inhibition in test [1] was -26.3% (inactive); in test [3], -25.6% (inactive); in test [7], 18.1% (inactive); in test [8] it was 3.08% (inactive). Besides, the inhibition of aggregation in test [2] was 2.1% (inactive). Moreover, the figures for the nuclei count in test [2] and in test [3] were 103% and 97.4%, respectively. Also, in test [4], the fluorescence slope was -0.541 (inactive). The NADPH fluorescence slope in test [5] is -0.000138 (inactive). Besides, the slope in test [6] was 0.00652 (inactive).
Take `CCOC(=O)N1CCN(S(=O)(=O)c2cc(Cl)ccc2Cl)CC1`: the cell count in test [1] was 357. Besides, the inhibition was 5.2% (inactive) in test [1], -221% (inactive) in test [3], 14.8% (inactive) in test [7] and 18.5% (inactive) in test [8]. The inhibition of aggregation in test [2] is 29.4% (inactive). Besides, the nuclei count in test [2] stood at 95.3%; in test [3], 106%. For the same compound, in test [4], the fluorescence slope is -0.62 (inactive). In test [5], the NADPH fluorescence slope is -2.7e-05 (inactive). Besides, in test [6], the slope was 0.00556 (inactive).
For `Cn1c(C(=O)Nc2ccc3c(c2)OCO3)cc2c(=O)n(C)c3ccccc3c21`, the cell count in test [1] was 683. Also, the inhibition in test [1] was 7% (inactive); in test [3], -20.2% (inactive); in test [7], -13.1% (inactive); in test [8], -11.2% (inactive). The inhibition of aggregation in test [2] was -6.4% (inactive). Further, the nuclei count in test [2] and in test [3] was 104% throughout. Also, in test [4], the fluorescence slope was -0.264 (inactive). Further, the NADPH fluorescence slope in test [5] is -2.8e-06 (inactive). Moreover, the slope in test [6] was 0.00554 (inactive).
As for `COC(=O)c1ccc(CNC(=O)CSc2nc3sc(C)c(C)c3c(=O)n2C)o1`, in test [1], the cell count is 319. Further, the inhibition in test [1] was 3.3% (inactive); in test [3], 5.6% (inactive); in test [7] it was -0.162% (inactive); in test [8] it was 29.6% (inactive). Besides, the inhibition of aggregation in test [2] is 12.1% (inactive). For the same compound, the nuclei count in test [2] was 94.6%; in test [3], 95.6%. The fluorescence slope in test [4] is -0.434 (inactive). The NADPH fluorescence slope in test [5] is -4e-05 (inactive). For the same compound, the slope in test [6] is 0.00252 (inactive).

By inhibition is commonly meant the drop in the measured response relative to a control, in per cent.
